# Counter-ions that a name gives are not always drawn.
# What was measured:
# Details in all cases: compound concentration in added solution (µM; 5 µl added to 20 µl cells): 10; 18 h
# A431 [1] = test: LBPA endosome anti-LBPA integrated intensity (sum per cell), Z-score; higher = more LBPA staining
# In short: (§1)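 The data are Z-scores, normalised in AcuityXpress, of integrated LBPA or filipin intensity in each cell, either whole-cell or restricted to LBPA endosomes. HeLa MZ or A431 cells, 3,500 per well in 20 µl, were seeded onto 5 µl of 10 µM compound solution in duplicate 384-well plates and incubated 18 h. Fixed cells were stained and imaged, with intensities extracted by MetaXpress segmentation.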
# HeLa MZ [2] = test: as above
# In short: as §1
# A431 [3] = test: whole-cell filipin (free cholesterol) integrated intensity, Z-score; higher = more cholesterol staining
# In short: as §1
# HeLa MZ [4] = test: as above
# In short: as §1
# A431 [5] = test: filipin (cholesterol) integrated intensity within LBPA endosomes, Z-score; higher = more cholesterol in LBPA endosomes
# In short: as §1
# HeLa MZ [6] = test: as above
# In short: as §1
Structure (SMILES),LBPA endosome anti-LBPA integrated intensity (z-score) (A431 [1]),LBPA endosome anti-LBPA integrated intensity (z-score) (HeLa MZ [2]),whole-cell filipin (z-score) (A431 [3]),whole-cell filipin (z-score) (HeLa MZ [4]),filipin (z-score) (A431 [5]),filipin (z-score) (HeLa MZ [6])
CCOC(=O)C1=C(C)NC(C)=C(C(=O)OC)C1c1cccc([N+](=O)[O-])c1 (stereo not drawn) [Nitrendipine],-0.341,0.238,-0.283,0.00443,-0.327,-0.297
CC1(C)[C@H](C(=O)O)N2C(=O)C[C@H]2S1(=O)=O [Sulbactam],-0.453,-1.27,-0.128,-0.121,-0.375,-0.509
COc1ccc2[nH]c([S+]([O-])Cc3ncc(C)c(OC)c3C)nc2n1 (stereo not drawn) [Tenatoprazole],-0.331,0.434,-0.478,0.112,-0.438,-0.258
CCN(CC)C(=O)N1CCN(C)CC1 [Diethylcarbamazine citrate],-0.522,-0.824,-0.731,-0.758,-0.529,-0.553
Nc1ccc(S(=O)(=O)Nc2ccc(Cl)nn2)cc1 [Sulfachloropyridazine],-0.463,-0.899,-0.227,-0.78,-0.494,-0.56
CCCCNc1ccc(C(=O)OCCOCCOCCOCCOCCOCCOCCOCCOCCOC)cc1 [Benzonatate],-0.445,-0.231,-0.686,-0.896,-0.427,-0.476
Cc1ccc(-c2ncc(Cl)cc2-c2ccc(S(C)(=O)=O)cc2)cn1 [Etoricoxib],-0.471,-1.03,-0.752,-0.603,-0.543,-0.516
COC(=O)C1=C(C#N)NC(C)=C(C(=O)OC(C)C)C1c1cccc([N+](=O)[O-])c1 (stereo not drawn) [Nilvadipine],-0.407,-0.929,0.11,0.875,-0.268,-0.158
CC[C@H]1OC(=O)[C@H](C)[C@@H](O[C@H]2C[C@@](C)(OC)[C@@H](O)[C@H](C)O2)[C@H](C)[C@@H](O[C@@H]2O[C@H](C)C[C@H](N(C)C)[C@H]2O)[C@](C)(OC)C[C@@H](C)C(=O)[C@H](C)[C@@H](O)[C@]1(C)O [Clarithromycin],-0.524,0.332,-0.0542,0.0043,-0.407,-0.21
COc1c(N2C[C@@H]3CCCN[C@@H]3C2)c(F)cc2c(=O)c(C(=O)O)cn(C3CC3)c12 [Moxifloxacin],-0.595,-1.37,-0.138,-0.0544,-0.469,-0.207
O=C1NCN(c2ccccc2)C12CCN(CCCC(c1ccc(F)cc1)c1ccc(F)cc1)CC2 [Fluspirilen],2.78,1.04,1.65,1.64,4.57,4.14
COC(=O)N/N=C/c1c[n+]([O-])c2ccccc2[n+]1[O-] [Carbadox],-0.532,-0.164,-0.439,-0.327,-0.53,-0.532
O=C(NCCNCC(O)COc1ccc(O)cc1)N1CCOCC1 (stereo not drawn) [Xamoterol hemifumarate],-0.337,-0.849,-0.403,-0.263,-0.407,-0.533
CC(C)COCC(CN(Cc1ccccc1)c1ccccc1)N1CCCC1 (stereo not drawn) [Bepridil hydrochloride],1.46,1.74,-0.0149,-0.717,2.11,0.331
Nc1nc(=O)[nH]cc1F [Flucytosine],-0.468,-0.721,-0.313,-0.0984,-0.463,-0.623
O=C(O)c1ccccc1Nc1cccc(C(F)(F)F)c1 [Flufenamic acid],-0.586,-0.521,-0.734,-0.685,-0.54,-0.632
O=C(O)c1cccnc1Nc1cccc(C(F)(F)F)c1 [Niflumic acid],-0.414,-0.666,-0.705,-0.278,-0.444,-0.519
O=C(O)CCc1nc(-c2ccccc2)c(-c2ccccc2)o1 [Oxaprozin],-0.435,-0.524,-0.0363,0.42,-0.35,-0.246
CCCC(=O)Nc1ccc(OCC(O)CNC(C)C)c(C(C)=O)c1 (stereo not drawn) [Acebutolol hydrochloride],-0.335,-0.6,-0.712,-0.665,-0.476,-0.408
NCCc1cc[nH]n1 [Betazole hydrochloride],-0.528,0.0261,-0.472,-0.657,-0.476,-0.51
CC1COc2c(N3CCN(C)CC3)c(F)cc3c(=O)c(C(=O)O)cn1c23 (stereo not drawn) [Ofloxacin],-0.519,-0.166,-0.939,0.125,-0.532,-0.106
CCN(CC)C(C)CN1c2ccccc2Sc2ccccc21 (stereo not drawn) [Ethopropazine hydrochloride],3.1,5.78,2.83,2.95,2.11,1.8
CN1CCCN=C1/C=C/c1cccs1 [Pyrantel tartrate],-0.533,-0.181,-0.934,-1.12,-0.565,-0.677
O=C(O)CNC(=O)C(CS)Cc1ccccc1 (stereo not drawn) [Thiorphan],-0.785,-1.92,-0.897,-0.571,-0.691,-0.682
C[C@@H]1NC(=O)NC1=O [Methylhydantoin-5-(L)],-0.307,0.559,-0.263,-0.142,-0.411,-0.338
COc1ccc2c(c1)N(C[C@H](C)CN(C)C)c1ccccc1S2 [Methotrimeprazine maleat salt],2.94,1.48,1.03,-0.207,1.82,1.55
O=C(O)CCC(=O)Nc1ccc(S(=O)(=O)Nc2nccs2)cc1 [Succinylsulfathiazole],-0.428,-0.709,-0.288,-0.818,-0.463,-0.508
COc1ccccc1OCCNCC(O)COc1cccc2[nH]c3ccccc3c12 (stereo not drawn) [Carvedilol],4.32,3.72,2.68,3,3.9,5.27

# From the supplement of paper PMC6607015
